Reference: PubChem BioAssay (NCATS)
Results filed as inconclusive are left out. Calls of active or inactive are those of the source. Calls come from the whole dose curve; as a rule, active = well fitted inhibition curve with a large enough effect; inconclusive = small, poorly fitted or top-dose-only effect; inactive = flat fitted curve, though single readings scatter.

tested on: ICS; test: qHTS profiling for inhibitors of Plasmodium falciparum proliferation (AID 504749); note: nearly all actives have a fitted effect of over 60% in size;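 for activity, negative = inhibition: 0% = DMSO vehicle and full inhibition = artemisinin control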; conditions: P. falciparum in erythrocytes, SYBR Green DNA, 72 h; series mostly up to 28.7 µM; activity, negative = inhibition: at the top concentration
In short: (§1)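 P. falciparum-infected erythrocytes (0.3% parasitemia, 2.5% hematocrit) incubated with compound 72 h at 37 C, 5% CO2. Parasite DNA detected by SYBR Green after lysis, overnight at room temperature; normalised to 0.29 uM artemisinin and DMSO.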
Potency is the fitted concentration of half-maximal effect.

Compound	activity, negative = inhibition	Potency
CC(C)NC[C@H](O)COc1ccc(CC(N)=O)cc1	23.7% (inactive)	–
CCCCCCCCCCCCCCCCCCOC[C@H](COP(=O)([O-])OCC[N+](C)(C)C)OC	5.06% (inactive)	–
CN1C2CCC1CC(OC(c1ccccc1)c1ccccc1)C2 (stereo not given)	–	0.178 µM (active)
CC(O)C(O)[C@H]1CNc2nc(N)[nH]c(=O)c2N1 (stereo not given in full)	-1.71% (inactive)	–
c1ccc(C2CN3CCSC3=N2)cc1 (stereo not given)	–	1.26 µM (active)

tested on: JCK; test: as above; conditions: P. falciparum in erythrocytes, SYBR Green DNA, 72 h; series mostly up to 28.7 µM; activity, negative = inhibition: at the top concentration
In short: as §1

Compound	activity, negative = inhibition
CCCCCCCCCCCCCCC[C@H](O)[C@H](N)CO	0.948% (inactive)
CC(C)NC[C@H](O)COc1ccc(CC(N)=O)cc1	7.32% (inactive)
CCCCCCCCCCCCCCCCCCOC[C@H](COP(=O)([O-])OCC[N+](C)(C)C)OC	7.54% (inactive)
CN1C2CCC1CC(OC(c1ccccc1)c1ccccc1)C2 (stereo not given)	-21.3% (inactive)
CC(O)C(O)[C@H]1CNc2nc(N)[nH]c(=O)c2N1 (stereo not given in full)	12.4% (inactive)

tested on: N140; test: as above; conditions: P. falciparum in erythrocytes, SYBR Green DNA, 72 h; series mostly up to 28.7 µM; activity, negative = inhibition: at the top concentration
In short: as §1

Compound	activity, negative = inhibition	Potency
CCCCCCCCCCCCCCC[C@H](O)[C@H](N)CO	15.9% (inactive)	–
CC(C)NC[C@H](O)COc1ccc(CC(N)=O)cc1	15.4% (inactive)	–
CCCCCCCCCCCCCCCCCCOC[C@H](COP(=O)([O-])OCC[N+](C)(C)C)OC	13.9% (inactive)	–
CN1C2CCC1CC(OC(c1ccccc1)c1ccccc1)C2 (stereo not given)	-22.5% (inactive)	–
CC(O)C(O)[C@H]1CNc2nc(N)[nH]c(=O)c2N1 (stereo not given in full)	16.6% (inactive)	–
c1ccc(C2CN3CCSC3=N2)cc1 (stereo not given)	–	3.98 µM (active)

tested on: P93_24; test: as above; conditions: P. falciparum in erythrocytes, SYBR Green DNA, 72 h; series mostly up to 28.7 µM; activity, negative = inhibition: at the top concentration
In short: as §1

Compound	activity, negative = inhibition	Potency
CCCCCCCCCCCCCCC[C@H](O)[C@H](N)CO	9.77% (inactive)	–
CCCCCCCCCCCCCCCCCCOC[C@H](COP(=O)([O-])OCC[N+](C)(C)C)OC	-1.64% (inactive)	–
CC(O)C(O)[C@H]1CNc2nc(N)[nH]c(=O)c2N1 (stereo not given in full)	7.29% (inactive)	–
c1ccc(C2CN3CCSC3=N2)cc1 (stereo not given)	–	2.82 µM (active)

tested on: P94_40; test: as above; conditions: P. falciparum in erythrocytes, SYBR Green DNA, 72 h; series mostly up to 28.7 µM; activity, negative = inhibition: at the top concentration
In short: as §1

Compound	activity, negative = inhibition	Potency
CCCCCCCCCCCCCCC[C@H](O)[C@H](N)CO	3.52% (inactive)	–
CC(C)NC[C@H](O)COc1ccc(CC(N)=O)cc1	4.21% (inactive)	–
CCCCCCCCCCCCCCCCCCOC[C@H](COP(=O)([O-])OCC[N+](C)(C)C)OC	7.99% (inactive)	–
CC(O)C(O)[C@H]1CNc2nc(N)[nH]c(=O)c2N1 (stereo not given in full)	2.92% (inactive)	–
c1ccc(C2CN3CCSC3=N2)cc1 (stereo not given)	–	3.55 µM (active)

tested on: PAD; test: as above; conditions: P. falciparum in erythrocytes, SYBR Green DNA, 72 h; series mostly up to 28.7 µM; activity, negative = inhibition: at the top concentration
In short: as §1

Compound	activity, negative = inhibition	Potency
CCCCCCCCCCCCCCC[C@H](O)[C@H](N)CO	3.31% (inactive)	–
CC(C)NC[C@H](O)COc1ccc(CC(N)=O)cc1	8.11% (inactive)	–
CCCCCCCCCCCCCCCCCCOC[C@H](COP(=O)([O-])OCC[N+](C)(C)C)OC	8.34% (inactive)	–
CC(O)C(O)[C@H]1CNc2nc(N)[nH]c(=O)c2N1 (stereo not given in full)	13% (inactive)	–
c1ccc(C2CN3CCSC3=N2)cc1 (stereo not given)	–	7.94 µM (active)

tested on: PC15; test: as above; conditions: P. falciparum in erythrocytes, SYBR Green DNA, 72 h; series mostly up to 28.7 µM; activity, negative = inhibition: at the top concentration
In short: as §1

Compound	activity, negative = inhibition	Potency
CCCCCCCCCCCCCCC[C@H](O)[C@H](N)CO	0.832% (inactive)	–
CC(C)NC[C@H](O)COc1ccc(CC(N)=O)cc1	10.3% (inactive)	–
CCCCCCCCCCCCCCCCCCOC[C@H](COP(=O)([O-])OCC[N+](C)(C)C)OC	1.62% (inactive)	–
CC(O)C(O)[C@H]1CNc2nc(N)[nH]c(=O)c2N1 (stereo not given in full)	7.52% (inactive)	–
c1ccc(C2CN3CCSC3=N2)cc1 (stereo not given)	–	2.82 µM (active)

tested on: PC26; test: as above; conditions: P. falciparum in erythrocytes, SYBR Green DNA, 72 h; series mostly up to 28.7 µM; activity, negative = inhibition: at the top concentration
In short: as §1

Compound	activity, negative = inhibition	Potency
CCCCCCCCCCCCCCC[C@H](O)[C@H](N)CO	12.6% (inactive)	–
CC(C)NC[C@H](O)COc1ccc(CC(N)=O)cc1	2.31% (inactive)	–
CC(O)C(O)[C@H]1CNc2nc(N)[nH]c(=O)c2N1 (stereo not given in full)	0.749% (inactive)	–
c1ccc(C2CN3CCSC3=N2)cc1 (stereo not given)	–	15.1 µM (active)

tested on: PC49; test: as above; conditions: P. falciparum in erythrocytes, SYBR Green DNA, 72 h; series mostly up to 28.7 µM; activity, negative = inhibition: at the top concentration
In short: as §1

Compound	activity, negative = inhibition	Potency
CCCCCCCCCCCCCCC[C@H](O)[C@H](N)CO	10.4% (inactive)	–
CC(C)NC[C@H](O)COc1ccc(CC(N)=O)cc1	11.2% (inactive)	–
CCCCCCCCCCCCCCCCCCOC[C@H](COP(=O)([O-])OCC[N+](C)(C)C)OC	4.79% (inactive)	–
CN1C2CCC1CC(OC(c1ccccc1)c1ccccc1)C2 (stereo not given)	–	2 µM (active)
CC(O)C(O)[C@H]1CNc2nc(N)[nH]c(=O)c2N1 (stereo not given in full)	2.23% (inactive)	–

tested on: SC27B; test: as above; conditions: P. falciparum in erythrocytes, SYBR Green DNA, 72 h; series mostly up to 28.7 µM; activity, negative = inhibition: at the top concentration
In short: as §1

Compound	activity, negative = inhibition	Potency
CCCCCCCCCCCCCCC[C@H](O)[C@H](N)CO	13.3% (inactive)	–
CC(C)NC[C@H](O)COc1ccc(CC(N)=O)cc1	0.216% (inactive)	–
CCCCCCCCCCCCCCCCCCOC[C@H](COP(=O)([O-])OCC[N+](C)(C)C)OC	9.16% (inactive)	–
CN1C2CCC1CC(OC(c1ccccc1)c1ccccc1)C2 (stereo not given)	-22.8% (inactive)	–
CC(O)C(O)[C@H]1CNc2nc(N)[nH]c(=O)c2N1 (stereo not given in full)	3.93% (inactive)	–
c1ccc(C2CN3CCSC3=N2)cc1 (stereo not given)	–	10 µM (active)
